This experiment is described as follows: quenching of GFP signal – biochemical, fluorescence, dose response, artefact control for Rin1-Abl interaction inhibitor project, late-stage follow-up (AID 602397). The note with it: GFP fluorescence quenching counterscreen.

This is one part of the list. Unmarked numbers belong to inactive results. How the calls were made is not given here. Some results are limits rather than exact numbers.

For `CN(Cc1c(F)cccc1Cl)C(=O)CNC(=O)c1ccc2c(c1)OCO2`, the IC50 was over 67.5 µM.

Source of the values: PubChem BioAssay AID602397 (The Scripps Research Institute Molecular Screening Center, 2012).
